Screening data (PubChem)
BJeLR viab HTS – BJeLR cell viability reduction. AID 2275. viability loss activity score, % (test concentration not listed). 30,000 compounds, 0.64% hits. BJeLR fibroblasts viability, CellTiterGlo ATP luminescence, 48 h; HRASV12, hTERT and SV40 LT/ST transformed; in the data active = viability loss activity score above about 50%;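 also: higher score means fewer live cells and less ATP luminescence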
A1 inh – inhibitors of A1; 21,000 compounds, 0.51% hits; MEF A1-2A-BIM cells, caspase-Glo luminescence, 3 h; percent of clofoctol signal, DMSO as zero; AID 2241; caspase activation, % (no concentration beside the values);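 active = most replicate scores above 10, or exactly half above 10 with mean activity above 10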;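 also: effector caspase 3 and 7 activity cleaving a DEVD luciferin substrate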
A number is an active result; 0 = inactive; - = no result shown. Only some compounds are listed: those with a hit (about 0.86% of all), similar ones and a draw of the others.

SMILES	BJeLR viab HTS	A1 inh
COc1cc2c(cc1OC)C13CCN(C)CC4=CCOC5CC(=O)N2C1C5C4CC3=O (stereo not drawn)	0	0
CC(=O)Oc1ccc(/C=C/c2cc(OC(C)=O)cc(OC(C)=O)c2)cc1	0	0
CN1CCc2nc3sc(C(=O)C(C)(C)C)c(N)c3cc2C1	0	0
COc1cc([C@@H]2c3cc4c(cc3[C@@H](O)C3COC(=O)C32)OCO4)cc(OC)c1O (stereo partly drawn)	50.0	0
CCC[C@H]1C[C@H]2OC(=O)c3c(cc(OC)c(OC)c3O)[C@H]2O1	0	0
COc1ccccc1CN1CCN(Cc2ccccc2)CC1	0	0
C[C@@H]1O[C@@H](O[C@H]2C[C@@H](O)[C@]3(CO)C4C(CC[C@]3(O)C2)[C@@]2(O)CC[C@H](C3=CC(=O)OC3)[C@@]2(C)C[C@H]4O)[C@H](O)[C@H](O)[C@H]1O (stereo partly drawn)	119.3	0
CN(C)c1ccc(/C=C/C=C2/C(=O)NC(=O)N(c3ccccc3)C2=O)cc1	60.0	-
C[C@@]12C[C@@H](c3ccoc3)OC(=O)C1CC[C@]1(C)[C@H]2[C@H]2C=C[C@]1(O)C(=O)O2 (stereo partly drawn)	0	0
CN(C)C(=O)Oc1ccnc(SCc2c(F)cccc2Cl)n1	0	0
C[C@H]1CC[C@@H]2[C@@H](C)[C@H]3[C@H](C[C@H]4[C@@H]5CC=C6CC(O[C@@H]7O[C@H](CO)[C@@H](O)[C@H](O[C@@H]8O[C@H](CO)[C@@H](O)[C@H](O)[C@H]8O)[C@@H]7O[C@@H]7O[C@@H](C)[C@H](O)[C@@H](O)[C@H]7O)CC[C@]6(C)[C@H]5CC[C@]34C)N2C1 (stereo partly drawn)	80.9	0
CN1C(=O)NC(=O)/C(=C\C=C\c2ccco2)C1=O	0	0
COc1ccc2c(c1OC)CN1CCc3cc4c(cc3C1C2)OCO4 (stereo not drawn)	0	0
COC(=O)C1=CO[C@H](C)[C@@H]2CN3CCC4(C(=O)Nc5ccccc54)C3C[C@H]12 (stereo partly drawn)	0	0
CO/C1=C/C(C)=C/[C@@H](C)[C@@H](O)[C@@H](C)C/C(C)=C/C=C\[C@H](OC)[C@@H]([C@@H](C)[C@@H](O)[C@H](C)[C@@]2(O)C[C@@H](O)[C@H](C)[C@@H](C(C)C)O2)OC1=O	52.1	0
COC(=O)C1CC(=O)C[C@H]2[C@]3(C)C[C@@H](c4ccoc4)OC(=O)[C@H]3CC[C@@]12C (stereo partly drawn)	0	0
c1ccc(CSc2nnc(-c3ccccc3)o2)cc1	0	0
COc1ccc2c(c1OC)C(=O)O[C@H]2[C@H]1c2cc3c(cc2CCN1C)OCO3	0	0
COc1cc([C@@H]2c3cc4c(cc3[C@H](OC(C)=O)[C@H]3COC(=O)[C@@H]23)OCO4)cc(OC)c1OC	0	0
CC1C/C=C/C2C3OC3(C)C(C)C3C(Cc4ccccc4)NC(=O)C23OC(=O)O/C=C/C(C)(O)C1=O (stereo not drawn)	0	16.0
C[C@H]1O[C@@H](O[C@H]2C[C@@H](O)[C@]3(CO)C4C(CC[C@]3(O)C2)[C@@]2(O)CC[C@H](C3=CC(=O)OC3)[C@@]2(C)C[C@H]4O)[C@@H](O)[C@@H](O)[C@H]1O (stereo partly drawn)	116.7	0
CCOC(=O)C1(c2ccccc2)CCN(C(=O)c2c(C)oc3ccc(OC)cc23)CC1	0	0
C/C=C(/C)C(=O)O[C@H]1C(C)=C2[C@H]([C@@H]1OC(=O)CCCCCCC)[C@@](C)(OC(C)=O)C[C@H](OC(=O)CCC)[C@@]1(O)[C@H]2OC(=O)[C@@]1(C)O	0	12.0
CN1CCN(c2ccc3ccccc3n2)CC1	0	0
N[C@H]1C[C@@H]1c1ccccc1	0	0
SMILES	BJeLR viab HTS	A1 inh
N#CC(O[C@@H]1O[C@H](CO)[C@@H](O)[C@H](O)[C@H]1O)c1ccccc1 (stereo partly drawn)	0	0
CC1=CC(=O)C2=C(C)C[C@H](O)[C@@H]3[C@H](OC(=O)[C@H]3C)[C@H]12	0	0
C=C1[C@]23C(=O)O[C@@H](C)[C@]2(O)C(=O)O[C@@]1(C)[C@H](OC(C)=O)C1=C(C)[C@@]2(C=CC(=O)OC2(C)C)CCC13C (stereo partly drawn)	0	0
Cc1ccc(NC(=O)c2cc(C)n(C(C)(C)C)n2)cc1	0	0
COc1cc(C2c3cc4c(cc3CC3COC(=O)C32)OCO4)cc(OC)c1OC (stereo not drawn)	63.9	0
C[C@H]1CC[C@@H]2[C@@H](C)[C@H]3[C@H](C[C@H]4[C@@H]5CC=C6C[C@@H](O[C@@H]7O[C@H](CO)[C@H](O)[C@H](O[C@@H]8O[C@H](CO)[C@@H](O)[C@H](O)[C@H]8O)[C@H]7O[C@@H]7O[C@@H](C)[C@H](O)[C@@H](O)[C@H]7O)CC[C@]6(C)[C@H]5CC[C@]34C)N2C1	0	0
C/C=C(\C)C(=O)OC1C(C)=C2C(C1OC(=O)CCCCCCC)C(C)(OC(C)=O)CC(OC(=O)CCC)C1(O)C2OC(=O)C1(C)O (stereo not drawn)	0	0
CCC1=CC2CN3CCc4c([nH]c5ccccc45)[C@@](C(=O)OC)(C2)[C@@H]13	0	0
COc1ccc2c(c[n+](C)c3c4cc5c(cc4ccc23)OCO5)c1OC	78.9	161.3
CCC1CC2CC3(C(=O)OC)c4[nH]c5ccc(OC)cc5c4CCN(C2=O)C13 (stereo not drawn)	0	0
CC(C)[C@]12O[C@H]1[C@@H]1O[C@]13[C@]1(O[C@H]1C[C@H]1C4=C(CC[C@@]13C)C(=O)OC4)[C@@H]2O	90.1	16.4
Cc1ccccc1OCCCn1cc(C(=O)C2CC2)c2ccccc21	0	-
c1ccc(C2N3CCCN2CC3)cc1 (stereo not drawn)	0	0
CC1OC(O[C@H]2C[C@@H](O)[C@]3(CO)[C@H]4[C@H](O)C[C@]5(C)[C@@H](C6=CC(=O)OC6)CC[C@]5(O)[C@@H]4CC[C@]3(O)C2)C(O)C(O)C1O (stereo partly drawn)	100.5	0
CCOC(=O)CN1C(=O)C2(C(C(=O)OCC)=C(N)OC3=C2C(=O)CC(C)(C)C3)c2ccccc21 (stereo not drawn)	0	-
